Screen size: about 2,000 compounds; about 100 (5%) were called active. Cut-off read from the data, not from the text of the source: active = z-score above about 2; inactive = the rest. What follows is part of a selection rich in actives, with near analogues and random picks from the rest.

The experiment in a line: supercomplex reporter luminescence per Hoechst cell count – Hoechst nuclei count (AID 1645838).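 For all read-outs here: control cybrid cells.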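 For z-score: higher means more mitochondrial supercomplex formation.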 Conditions: Cells, luminescence/Hoechst cell count ratio; for z-score: stronger effect = higher value; for cell count: measured here: cell number, Hoechst nuclei count.
Setting [1] is: library stock concentration (final well concentration not given) 46 uM.
[2] abbreviates: library stock concentration (final well concentration not given) 278 uM.
Where [3] appears, read: library stock concentration (final well concentration not given) 1.67 mM.
[4] abbreviates: library stock concentration (final well concentration not given) 10 mM.
Where [5] appears, read: library stock concentration (final well concentration not given) 80 uM.
[6] abbreviates: library stock concentration (final well concentration not given) 400 uM.
Setting [7] is: library stock concentration (final well concentration not given) 2 mM.

On to `CCCC/C=C/C=C/C=C\CCCCCCCC(=O)OC`, for which the z-score is 0.121 (inactive) and the cell count was determined as 4950.
In the case of `O=C(O)CCC/C=C\C[C@@H]1C(=O)C[C@@H](O)[C@@H]1/C=C/[C@@H](O)CCc1ccccc1`, the z-score was 0.113 (inactive) and the cell count turned out to be 5100.
With `O=C1C(Cc2ccc(O)cc2)N2C(=O)CCN(C(=O)NCc3ccccc3)C2CN1Cc1cccc2ccccc12` (configuration not stated), the z-score under setting [1] is -0.329 (inactive), the z-score under setting [2] was -0.452 (inactive), the z-score under setting [3] was -1.5 (inactive) and the z-score under setting [4] was -0.675 (inactive). Besides, the cell count came out at 7210 under setting [1], 7220 under setting [2], 7090 under setting [3] and 4220 under setting [4].
As to `CN(C)CCC1(c2ccc(Cl)cc2)Cc2ccccc2C(=O)O1` (configuration not stated), the z-score was -0.548 (inactive) under setting [1], -0.51 (inactive) under setting [2], -0.496 (inactive) under setting [3] and 0.011 (inactive) under setting [4]. Also, the cell count is, setting by setting: under setting [1], 6980; under setting [2], 6360; under setting [3], 6480; under setting [4], 6170.
Consider `C=C(C)[C@@H]1CCC(C)=C[C@H]1c1c(O)cc(C)cc1O`, for which the z-score was -0.799 (inactive) and the cell count was 5690.
Taken in the same sequence, the figures for `Nc1nc2c([nH]c(=O)n2[C@@H]2O[C@H](CO)[C@@H](O)[C@H]2O)c(=O)[nH]1` were -0.949 (inactive) and 5870.
Turning to `COc1cccc(-c2ccc(NC(=O)C3=C(C(=O)O)CCC3)c(F)c2)c1`, the z-score reads like this: under setting [1], 0.0997 (inactive); under setting [2], 0.11 (inactive); under setting [3], -0.285 (inactive); under setting [4], 7.02 (active). The cell count runs as follows: under setting [1], 6810; under setting [2], 6860; under setting [3], 6660; under setting [4], 3760.
`COc1cc(NC(=O)c2ccc(-c3ccc(Cl)cc3)o2)cc(OC)c1`: the z-score under setting [1] was -0.316 (inactive), the z-score under setting [2] was 0.0249 (inactive), the z-score under setting [3] was -0.417 (inactive) and the z-score under setting [4] was -1 (inactive). The cell count was found to be 6650 under setting [1], 6230 under setting [2], 6670 under setting [3] and 6710 under setting [4].
Regarding `NC(=O)c1cccc(-c2cccc(OC(=O)NC3CCCCC3)c2)c1`, the z-score is -0.595 (inactive) and the cell count was found to be 5600.
Taken in the same sequence, the figures for `C[C@@H](O)CCC[C@H](O)/C=C/C1=C(C/C=C\CCCC(=O)O)C(=O)CC1` were -0.229 (inactive) and 5100.
As to `c1ccc(Cc2ccncc2)cc1`, the z-score runs as follows: under setting [5], -0.46 (inactive); under setting [6], -0.111 (inactive); under setting [7], -0.201 (inactive); under setting [4], -0.169 (inactive). The cell count is, setting by setting: under setting [5], 5970; under setting [6], 5030; under setting [7], 5260; under setting [4], 5220.
Turning to `CC/C=C\C/C=C\C/C=C\CCCCCCCC(=O)O`, the z-score is -0.381 (inactive) and the cell count turned out to be 5900.
Taken in the same sequence, the figures for `CCCCCCCCCCCC(=O)CC(=O)N[C@H]1CCOC1=O` were -0.866 (inactive) and 5800.
Taken in the same sequence, the figures for `CCCCC[C@H](O)/C=C/[C@H]1CC[C@@H](O)[C@@H]1CCCCCCC(=O)O` were 0.234 (inactive) and 5240.
`CC1COCCN1c1cc(C2(S(C)(=O)=O)CC2)nc(-c2cccc3[nH]ccc23)n1` (configuration not stated): the outcome (library stock 10 mM) was “inactive; censored for cell count”. Besides, the z-score reads like this: under setting [5], -0.307 (inactive); under setting [6], -0.152 (inactive); under setting [7], 2.1 (active). The cell count by setting is: under setting [5], 5900; under setting [6], 5550; under setting [7], 2180.
`CCCCC[C@H](O)/C=C/[C@H]1[C@H](O)CC(=O)[C@@H]1CC(=O)CCCCC(=O)O`: the z-score is 0.036 (inactive) and the cell count is 5230.
As for `CN(C)C1CCc2[nH]c3ccc(NC(=O)c4ccc(F)cc4)cc3c2C1` (configuration not stated), the z-score is -0.478 (inactive) under setting [1], -0.381 (inactive) under setting [2], -0.318 (inactive) under setting [3] and -0.368 (inactive) under setting [4]. The cell count is 6480 under setting [1], 6070 under setting [2], 6670 under setting [3] and 6110 under setting [4].
Regarding `CCCCC[C@H](O)/C=C/[C@H]1C2COC(C2)[C@@H]1C/C=C/CCCC(=O)O` (some centres not stated), the z-score is -0.6 (inactive) and the cell count was determined as 5320.
On to `Cc1cc(Nc2cc(N3CCN(C)CC3)nc(Sc3ccc(NC(=O)C4CC4)cc3)n2)n[nH]1`, for which the outcome is “inactive; censored for cell count” (library stock 80 µM), “inactive; censored for cell count” (library stock 400 µM), “inactive; censored for cell count” (library stock 2 mM) and “inactive; censored for cell count” (library stock 10 mM). The z-score under setting [5] is 5.13 (active). Moreover, the cell count under setting [5] came out at 1630.
As for `CCCCC(C)(C)[C@H](O)/C=C/[C@H]1C=CC(=O)[C@@H]1CCCCCCC(=O)O`, the z-score was 0.218 (inactive) and the cell count was 4930.
Taken in the same sequence, the figures for `CCCCC[C@@H](O)/C=C/[C@H]1[C@H](O)CC(=O)[C@@H]1C/C=C\CCCC(=O)O` were -0.0831 (inactive) and 5100.
Taken in the same sequence, the figures for `CCCCCCCCCCCC(=O)O` were 0.0111 (inactive) and 5210.
As to `CCCCCCCCCCCCCCCCCCCCCCCCCCCCCCO`, the z-score is -1.19 (inactive) and the cell count came out at 5750.
The corresponding values for `CCCCCCCCCCCCCCP(=O)(O)O` are 1.99 (active) and 4360.
`O=C(O)CCn1nnc2ccccc21`: the z-score is -0.598 (inactive) under setting [1], -0.676 (inactive) under setting [2], -0.406 (inactive) under setting [3] and -0.311 (inactive) under setting [4]. Besides, the cell count is 7120 under setting [1], 7440 under setting [2], 7310 under setting [3] and 7490 under setting [4].
With `Cn1cncc1[C@@](N)(c1ccc(Cl)cc1)c1ccc2c(c1)c(-c1cccc(Cl)c1)cc(=O)n2C`, the z-score under setting [5] was 0.384 (inactive), the z-score under setting [6] was 1.69 (inactive), the z-score under setting [7] is 2.04 (active) and the z-score under setting [4] is 1.89 (inactive). Moreover, the cell count under setting [5] is 5540, the cell count under setting [6] is 3990, the cell count under setting [7] turned out to be 3590 and the cell count under setting [4] is 3700.
On to `CCCCCCCC/C=C\CCCCCCCCCCCCCC(=O)N[C@@H](CO)[C@H](O)/C=C/CCCCCCCCCCCCC`, for which the z-score was 0.191 (inactive) and the cell count was found to be 5540.
Taken in the same sequence, the figures for `CCCCC[C@H]1/C=C/[C@@H]2[C@@H](C/C=C\CCCC(=O)O1)[C@@H](O)C[C@H]2O` were -1.49 (inactive) and 5780.
Turning to `Cn1c2cc(S(C)=O)sc2c2cnn(Cc3cccc(N)c3)c(=O)c21` (configuration not stated), the z-score is 0.266 (inactive) under setting [1], 0.15 (inactive) under setting [2], -0.3 (inactive) under setting [3] and -0.338 (inactive) under setting [4]. Also, the cell count under setting [1] was determined as 6150, the cell count under setting [2] was found to be 6110, the cell count under setting [3] worked out at 6540 and the cell count under setting [4] turned out to be 6600.
For `O=P(O)(O)O[C@H]1[C@@H](O)[C@H](O)[C@@H](OP(=O)(O)O)[C@H](OP(=O)(O)O)[C@H]1O`, the z-score is -0.14 (inactive) and the cell count turned out to be 4340.
Regarding `COC(=O)NC(C)CNc1nccc(-c2cn(C(C)C)nc2-c2cc(Cl)cc(NS(C)(=O)=O)c2F)n1` (configuration not stated), the z-score runs as follows: under setting [1], -0.459 (inactive); under setting [2], -0.411 (inactive); under setting [3], 0.775 (inactive); under setting [4], 4.21 (active). Besides, the cell count by setting is: under setting [1], 6450; under setting [2], 6190; under setting [3], 4330; under setting [4], 1620.
As for `CCN(C)C(=O)Oc1cccc(C(C)N(C)C)c1` (configuration not stated), the z-score under setting [5] was -0.403 (inactive), the z-score under setting [6] is -0.339 (inactive), the z-score under setting [7] was -0.314 (inactive) and the z-score under setting [4] was -0.639 (inactive). For the same molecule, the cell count under setting [5] stood at 6790, the cell count under setting [6] was found to be 6310, the cell count under setting [7] was 6660 and the cell count under setting [4] was 6230.
As to `CC(C)(C)n1nc(Cc2cccc3ccccc23)c2c(N)ncnc21`, the z-score is -0.348 (inactive) and the cell count amounted to 5760.
For the molecule `Cc1ccc(-c2nn(C(C)(C)C)c3ncnc(N)c23)cc1`, the z-score by setting is: under setting [1], 0.0479 (inactive); under setting [2], 0.621 (inactive); under setting [3], 1.98 (active); under setting [4], 5.9 (active). The cell count under setting [1] worked out at 6410, the cell count under setting [2] was 5940, the cell count under setting [3] is 6220 and the cell count under setting [4] came to 4640.
In the case of `CC(C)(C)n1nc(-c2ccc(Cl)cc2)c2c(N)ncnc21`, the z-score under setting [5] is -0.14 (inactive), the z-score under setting [6] is 0.32 (inactive), the z-score under setting [7] was 0.695 (inactive) and the z-score under setting [4] was 1.68 (inactive). Further, the cell count under setting [5] turned out to be 5420, the cell count under setting [6] was determined as 5110, the cell count under setting [7] was 5300 and the cell count under setting [4] was found to be 4150.

The values above are taken from PubChem BioAssay AID1645838 (ICCB-Longwood Screening Facility, Harvard Medical School, 2021).
